Common to all, as to assay: DAPPL (digital affinity profiling via proximity ligation, sequencing); 10 mM Tris-HCl pH 7.5, 50 mM NaCl, 1 mM DTT, 4% glycerol, room temperature, 30 min; GST-TFs on glutathione beads, 16-mer random dsDNA library, 0.1% formaldehyde crosslink after washing; high values mean tight binding
Holding throughout (details): protein: recombinant; tags: N-terminal GST; dsDNA, one strand shown

Test [1] addresses T1, FLI1 (Homo sapiens, UniProt Q01543 1-452).
T1 sequence: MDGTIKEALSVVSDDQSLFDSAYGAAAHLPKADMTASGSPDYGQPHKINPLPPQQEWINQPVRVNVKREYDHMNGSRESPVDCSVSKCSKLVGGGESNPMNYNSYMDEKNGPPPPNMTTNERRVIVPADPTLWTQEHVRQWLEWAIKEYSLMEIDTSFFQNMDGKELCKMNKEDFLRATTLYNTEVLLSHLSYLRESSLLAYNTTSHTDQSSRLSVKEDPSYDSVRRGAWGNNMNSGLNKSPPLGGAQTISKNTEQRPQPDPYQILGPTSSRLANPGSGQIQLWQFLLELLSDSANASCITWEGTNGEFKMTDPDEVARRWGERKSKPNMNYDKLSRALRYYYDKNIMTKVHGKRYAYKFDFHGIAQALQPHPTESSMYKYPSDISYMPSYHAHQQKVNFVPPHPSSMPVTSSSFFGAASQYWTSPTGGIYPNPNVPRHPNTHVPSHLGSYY
A digest of the protocol:
(§1)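 Binding signal is each hexamer's read frequency for a factor divided by its frequency in the tag-only sample. The factors were GST-fused human transcription factors from yeast, captured on glutathione beads, DNA-barcoded and pooled with that sample. Pools were incubated with 200 nmole of a random double-stranded 16-mer DNA library in Tris/NaCl/DTT/glycerol buffer at room temperature for 30 min, then washed, crosslinked with 0.1% formaldehyde, proximity-ligated with BsaI/T4 ligase (1 h, 37 °C), PCR-amplified and sequenced on an Illumina NextSeq500.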

The target of test [2] is T2, ELK1 (Homo sapiens, UniProt P19419 1-428).
T2 sequence: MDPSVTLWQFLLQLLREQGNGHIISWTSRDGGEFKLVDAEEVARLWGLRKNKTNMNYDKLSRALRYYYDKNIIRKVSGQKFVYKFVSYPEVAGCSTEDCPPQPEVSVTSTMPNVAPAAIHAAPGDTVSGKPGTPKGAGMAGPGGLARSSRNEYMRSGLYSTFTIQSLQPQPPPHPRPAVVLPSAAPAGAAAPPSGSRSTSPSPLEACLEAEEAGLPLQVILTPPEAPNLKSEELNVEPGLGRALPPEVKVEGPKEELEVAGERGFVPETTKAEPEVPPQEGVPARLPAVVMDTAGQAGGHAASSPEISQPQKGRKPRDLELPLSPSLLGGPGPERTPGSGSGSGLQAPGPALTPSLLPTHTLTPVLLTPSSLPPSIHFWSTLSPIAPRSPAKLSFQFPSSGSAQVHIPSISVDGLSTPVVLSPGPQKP
The procedure, abridged:
as §1

Test [3] deals with T3, GABPA (Homo sapiens, UniProt Q06546 1-454).
T3 sequence: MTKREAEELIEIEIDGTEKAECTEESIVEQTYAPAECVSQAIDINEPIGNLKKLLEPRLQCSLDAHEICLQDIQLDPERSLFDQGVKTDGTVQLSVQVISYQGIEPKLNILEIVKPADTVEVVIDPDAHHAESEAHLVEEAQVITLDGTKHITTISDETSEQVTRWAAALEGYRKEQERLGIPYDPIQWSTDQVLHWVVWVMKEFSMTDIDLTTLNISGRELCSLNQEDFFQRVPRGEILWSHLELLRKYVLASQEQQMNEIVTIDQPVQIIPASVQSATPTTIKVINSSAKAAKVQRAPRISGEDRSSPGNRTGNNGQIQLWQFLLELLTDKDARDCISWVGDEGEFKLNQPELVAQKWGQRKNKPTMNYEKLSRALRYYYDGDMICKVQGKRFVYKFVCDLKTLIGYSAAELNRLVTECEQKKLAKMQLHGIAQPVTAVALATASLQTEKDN
The procedure, abridged: as §1

The target in test [4] is T4, ERG (Homo sapiens, UniProt P11308 1-479).
T4 sequence: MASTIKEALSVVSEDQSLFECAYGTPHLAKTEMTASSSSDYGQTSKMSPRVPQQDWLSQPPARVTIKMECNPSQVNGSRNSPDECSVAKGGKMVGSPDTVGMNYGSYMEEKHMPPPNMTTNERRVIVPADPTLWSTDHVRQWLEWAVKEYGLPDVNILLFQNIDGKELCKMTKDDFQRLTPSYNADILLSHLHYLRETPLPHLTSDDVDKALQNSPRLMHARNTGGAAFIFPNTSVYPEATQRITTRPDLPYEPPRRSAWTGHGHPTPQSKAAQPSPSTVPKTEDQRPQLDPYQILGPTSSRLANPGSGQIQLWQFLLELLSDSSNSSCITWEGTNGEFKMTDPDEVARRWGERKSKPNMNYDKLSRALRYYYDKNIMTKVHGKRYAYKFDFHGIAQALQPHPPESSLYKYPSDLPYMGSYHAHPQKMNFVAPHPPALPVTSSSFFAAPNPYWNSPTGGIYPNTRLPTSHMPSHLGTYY
The procedure, abridged:
as §1

Test [5] addresses ELF1 (Homo sapiens, UniProt P32519 1-619). A digest of the protocol:
as §1

Test [6] deals with T5, EHF (Homo sapiens, UniProt Q9NZC4 1-300).
T5 sequence: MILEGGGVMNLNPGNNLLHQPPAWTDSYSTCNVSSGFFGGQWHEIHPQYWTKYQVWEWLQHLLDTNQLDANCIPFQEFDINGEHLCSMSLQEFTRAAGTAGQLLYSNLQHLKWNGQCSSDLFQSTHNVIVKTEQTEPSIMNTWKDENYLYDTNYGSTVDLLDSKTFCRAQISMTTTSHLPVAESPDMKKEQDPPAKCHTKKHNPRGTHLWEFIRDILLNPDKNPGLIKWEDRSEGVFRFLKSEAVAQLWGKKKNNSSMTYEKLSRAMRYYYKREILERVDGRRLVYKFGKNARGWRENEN
A digest of the protocol: as §1

Test [7] has as its target SPI1 (Homo sapiens, UniProt P17947 1-270). The procedure, abridged: as §1
Test [8] concerns the target SPIB (Homo sapiens, UniProt Q01892 1-262). A digest of the protocol: as §1
Test [9] deals with T6, ELK3 (Homo sapiens, UniProt P41970 1-407).
T6 sequence: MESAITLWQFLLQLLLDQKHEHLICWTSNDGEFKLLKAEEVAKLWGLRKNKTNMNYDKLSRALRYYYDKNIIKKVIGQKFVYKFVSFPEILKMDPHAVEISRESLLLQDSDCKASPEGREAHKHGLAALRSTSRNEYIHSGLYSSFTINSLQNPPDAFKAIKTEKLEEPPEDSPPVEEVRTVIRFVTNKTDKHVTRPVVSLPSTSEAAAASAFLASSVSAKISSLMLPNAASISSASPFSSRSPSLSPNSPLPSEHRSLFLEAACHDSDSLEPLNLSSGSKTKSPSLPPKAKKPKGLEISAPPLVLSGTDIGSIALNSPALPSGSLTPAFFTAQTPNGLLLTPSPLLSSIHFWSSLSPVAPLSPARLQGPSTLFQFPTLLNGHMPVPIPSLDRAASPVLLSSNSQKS
The procedure, abridged:
as §1

These results are taken from publication PMC7862700, “An all-to-all approach to the identification of sequence-specific readers for epigenetic DNA modifications on cytosine”.

Sequence of ELF1 (P32519 whole entry): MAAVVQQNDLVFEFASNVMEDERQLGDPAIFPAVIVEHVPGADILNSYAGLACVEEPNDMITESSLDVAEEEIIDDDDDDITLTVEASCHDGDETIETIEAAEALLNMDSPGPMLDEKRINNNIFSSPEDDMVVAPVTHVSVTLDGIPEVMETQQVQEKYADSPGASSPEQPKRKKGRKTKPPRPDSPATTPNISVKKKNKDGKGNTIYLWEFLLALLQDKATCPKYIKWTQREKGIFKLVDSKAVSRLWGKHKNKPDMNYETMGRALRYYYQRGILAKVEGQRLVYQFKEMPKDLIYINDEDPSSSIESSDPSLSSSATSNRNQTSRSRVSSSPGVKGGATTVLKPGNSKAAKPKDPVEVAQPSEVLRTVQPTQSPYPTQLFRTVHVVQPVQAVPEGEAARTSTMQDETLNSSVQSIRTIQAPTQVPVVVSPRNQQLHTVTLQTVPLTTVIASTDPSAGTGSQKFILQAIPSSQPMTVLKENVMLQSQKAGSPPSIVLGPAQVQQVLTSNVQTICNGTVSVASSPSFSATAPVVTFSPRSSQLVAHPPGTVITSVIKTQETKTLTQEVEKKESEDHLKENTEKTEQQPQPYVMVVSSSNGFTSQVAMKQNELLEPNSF
Sequence of SPIB (Q01892 whole entry): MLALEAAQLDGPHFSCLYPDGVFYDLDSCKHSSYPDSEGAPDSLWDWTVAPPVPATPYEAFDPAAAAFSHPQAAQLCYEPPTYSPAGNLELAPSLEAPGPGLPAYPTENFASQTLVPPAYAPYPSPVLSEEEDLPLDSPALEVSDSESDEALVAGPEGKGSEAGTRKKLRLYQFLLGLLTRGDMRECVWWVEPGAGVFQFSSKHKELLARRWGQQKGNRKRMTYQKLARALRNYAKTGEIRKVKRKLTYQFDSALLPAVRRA

For CTTGGG, the binding signal in test [1] was 1.24 fold enrichment (6-mer frequency, TF over GST control); in test [2], 1.38 fold enrichment (6-mer frequency, TF over GST control); in [3] it was 1.36 fold enrichment (6-mer frequency, TF over GST control); in test [4], 1.29 fold enrichment (6-mer frequency, TF over GST control); in test [5] it was 1.26 fold enrichment (6-mer frequency, TF over GST control); in [6], 1.14 fold enrichment (6-mer frequency, TF over GST control). Besides, the binding signal in [7] is 1.29 fold enrichment (6-mer frequency, TF over GST control); in [8], 1.39 fold enrichment (6-mer frequency, TF over GST control); in test [9], 1.47 fold enrichment (6-mer frequency, TF over GST control).
TGATCT: the binding signal in [1] is 1.21 fold enrichment (6-mer frequency, TF over GST control); in test [2], 1.33 fold enrichment (6-mer frequency, TF over GST control); in [3] it was 1.18 fold enrichment (6-mer frequency, TF over GST control); in test [4] it was 1.22 fold enrichment (6-mer frequency, TF over GST control); in test [5], 1.18 fold enrichment (6-mer frequency, TF over GST control); in test [6], 1.22 fold enrichment (6-mer frequency, TF over GST control). In addition, the binding signal in test [7] was 1.15 fold enrichment (6-mer frequency, TF over GST control); in test [8], 1.28 fold enrichment (6-mer frequency, TF over GST control); in test [9], 1.23 fold enrichment (6-mer frequency, TF over GST control).
With CCGATA, the binding signal in test [1] is 1.16 fold enrichment (6-mer frequency, TF over GST control); in [2], 1.13 fold enrichment (6-mer frequency, TF over GST control); in test [3] it was 1.14 fold enrichment (6-mer frequency, TF over GST control); in test [4] it was 1.14 fold enrichment (6-mer frequency, TF over GST control); in [5], 1.17 fold enrichment (6-mer frequency, TF over GST control); in test [6], 1.18 fold enrichment (6-mer frequency, TF over GST control). Further, the binding signal in test [7] was 1.09 fold enrichment (6-mer frequency, TF over GST control); in [8], 1.03 fold enrichment (6-mer frequency, TF over GST control); in test [9] it was 1.14 fold enrichment (6-mer frequency, TF over GST control).
As for AATTTA, the binding signal in test [1] is 1.17 fold enrichment (6-mer frequency, TF over GST control); in test [2], 1.3 fold enrichment (6-mer frequency, TF over GST control); in [3], 1.24 fold enrichment (6-mer frequency, TF over GST control); in [4], 1.19 fold enrichment (6-mer frequency, TF over GST control); in test [5], 1.24 fold enrichment (6-mer frequency, TF over GST control); in test [6], 1.19 fold enrichment (6-mer frequency, TF over GST control). For the same sequence, the binding signal in test [7] is 1.2 fold enrichment (6-mer frequency, TF over GST control); in test [8], 1.4 fold enrichment (6-mer frequency, TF over GST control); in test [9], 1.16 fold enrichment (6-mer frequency, TF over GST control).
Take CCCATT: the binding signal in test [1] is 1.36 fold enrichment (6-mer frequency, TF over GST control); in test [2], 1.25 fold enrichment (6-mer frequency, TF over GST control); in test [3] it was 1.46 fold enrichment (6-mer frequency, TF over GST control); in test [4], 1.41 fold enrichment (6-mer frequency, TF over GST control); in test [5], 1.39 fold enrichment (6-mer frequency, TF over GST control); in test [6] it was 1.24 fold enrichment (6-mer frequency, TF over GST control). For the same sequence, the binding signal in test [7] was 1.47 fold enrichment (6-mer frequency, TF over GST control); in test [8] it was 1.27 fold enrichment (6-mer frequency, TF over GST control); in [9] it was 1.41 fold enrichment (6-mer frequency, TF over GST control).
For the sequence AGTGCT, the binding signal in test [1] is 1.47 fold enrichment (6-mer frequency, TF over GST control); in test [2], 1.36 fold enrichment (6-mer frequency, TF over GST control); in test [3] it was 1.29 fold enrichment (6-mer frequency, TF over GST control); in test [4] it was 1.37 fold enrichment (6-mer frequency, TF over GST control); in [5] it was 1.4 fold enrichment (6-mer frequency, TF over GST control); in [6], 1.4 fold enrichment (6-mer frequency, TF over GST control). In addition, the binding signal in [7] was 1.91 fold enrichment (6-mer frequency, TF over GST control); in test [8], 1.53 fold enrichment (6-mer frequency, TF over GST control); in [9], 1.59 fold enrichment (6-mer frequency, TF over GST control).
For the sequence AAACAC, the binding signal was 1.25 fold enrichment (6-mer frequency, TF over GST control) in test [1]; 1.33 fold enrichment (6-mer frequency, TF over GST control) in test [2]; 1.24 fold enrichment (6-mer frequency, TF over GST control) in test [3]; 1.33 fold enrichment (6-mer frequency, TF over GST control) in [4]; 1.31 fold enrichment (6-mer frequency, TF over GST control) in [5]; 1.35 fold enrichment (6-mer frequency, TF over GST control) in test [6]. Besides, the binding signal in [7] was 1.3 fold enrichment (6-mer frequency, TF over GST control); in [8], 1.27 fold enrichment (6-mer frequency, TF over GST control); in test [9], 1.24 fold enrichment (6-mer frequency, TF over GST control).
For TTCTGC, the binding signal in test [1] is 1.54 fold enrichment (6-mer frequency, TF over GST control); in [2] it was 1.49 fold enrichment (6-mer frequency, TF over GST control); in test [3], 1.4 fold enrichment (6-mer frequency, TF over GST control); in test [4], 1.32 fold enrichment (6-mer frequency, TF over GST control); in test [5], 1.52 fold enrichment (6-mer frequency, TF over GST control); in test [6], 1.46 fold enrichment (6-mer frequency, TF over GST control). For the same sequence, the binding signal is 1.5 fold enrichment (6-mer frequency, TF over GST control) in [7]; 1.34 fold enrichment (6-mer frequency, TF over GST control) in test [8]; 1.39 fold enrichment (6-mer frequency, TF over GST control) in test [9].
